The record followed here is PubChem BioAssay AID623939 (Vanderbilt Specialized Chemistry Center, 2012).

Calls of active or inactive are those of the source.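 Rule for the calls: active = a compound whose calcium signal at the M5 receptor changes in step with its dose; inactive = the rest.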

This experiment deals with Muscarinic acetylcholine receptor M5 (Homo sapiens) (UniProt P08912). The experiment in a line: off-target potentiation of hM5 acetylcholine response – CHO cells, Fluo-4 calcium, ACh EC20, selectivity assay for M4 PAM optimization project, SAR follow-up (AID 623939). The settings on record: series mostly up to 30 µM.
Muscarinic acetylcholine receptor M5 (Homo sapiens), sequence (P08912 whole entry, looked up): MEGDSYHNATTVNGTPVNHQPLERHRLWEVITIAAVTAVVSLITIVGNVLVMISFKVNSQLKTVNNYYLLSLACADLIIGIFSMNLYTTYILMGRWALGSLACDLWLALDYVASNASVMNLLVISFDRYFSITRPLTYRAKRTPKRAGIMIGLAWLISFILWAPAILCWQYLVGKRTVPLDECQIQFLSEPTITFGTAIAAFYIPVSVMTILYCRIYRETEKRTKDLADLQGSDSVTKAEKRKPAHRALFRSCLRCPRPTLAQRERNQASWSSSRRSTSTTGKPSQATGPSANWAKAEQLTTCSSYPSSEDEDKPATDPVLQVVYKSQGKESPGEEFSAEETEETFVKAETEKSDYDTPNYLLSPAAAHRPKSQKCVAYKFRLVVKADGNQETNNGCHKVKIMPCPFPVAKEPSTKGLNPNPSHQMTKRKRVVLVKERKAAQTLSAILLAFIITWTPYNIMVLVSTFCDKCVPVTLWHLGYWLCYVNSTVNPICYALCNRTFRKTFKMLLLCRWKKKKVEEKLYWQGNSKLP
On to `Cc1nc2sc(C(=O)NCCc3ccncc3)c(N)c2c(C)c1Cl`, for which the result was inactive.
Next, `Cc1nc2sc(C(=O)NC3CC3)c(N)c2c(C)c1Cl`: “inactive”; `Cc1nc2sc(C(=O)NCc3ccncn3)c(N)c2c(C)c1Cl`: “inactive”.
Turning to `COc1ccc(C)c2sc(NC(=O)c3ccncc3)nc12`, the outcome was inactive.
Then `Cc1nc2sc(C(=O)NCc3nccs3)c(N)c2c(C)c1Cl`, with “inactive”.
`Cc1nc2sc(C(=O)NCc3ccc4c(c3)OCO4)c(N)c2c(C)c1Cl`: the outcome was inactive.
Next, `Cc1nc2sc(C(=O)NCc3ccccc3)c(N)c2c(C)c1Cl`: “inactive”.
As to `Cc1nc2sc(C(=O)NCc3ccncc3)c(N)c2c(C)c1Cl`, the result was inactive.
For `Cc1nc2sc(C(=O)NCc3cccnc3)c(N)c2c(C)c1Cl`, the result was inactive.
For the compound `Cc1nc2sc(C(=O)NCc3cccc(F)c3F)c(N)c2c(C)c1Cl`, the result was inactive.
